Measured values from ChEMBL document CHEMBL1157539, “Thousands of chemical starting points for antimalarial lead identification” (Nature, 2010).

Experiments:
Assay type in all cases: functional
[1] = test system: Plasmodium falciparum; assay: GSK_TCMDC: Inhibition of Plasmodium falciparum 3D7 in whole red blood cells, using parasite LDH activity as an index of growth. Test compounds present at 2uM
[2] = test system: Plasmodium falciparum; assay: GSK_TCMDC: Inhibition of Plasmodium falciparum Dd2 in whole red blood cells, using parasite LDH activity as an index of growth. Test compounds present at 2uM
[3] = test system: HepG2; assay: GSK_TCMDC: Percent inhibition of human HepG2 cell line. Test compounds present at 10uM.

Row | Structure (SMILES) | Inhibition [1] | Inhibition [2] | Inhibition [3]
1 | O=C(/C=C/c1ccc(Cl)c(Cl)c1)NCCCCCCN1CCN(C(=O)Nc2ccc(F)c(Cl)c2)CC1 | 86% | 2% | 40%
2 | O=C(NCCCCCCNCc1ccc(-c2ccccc2)cc1)Nc1ccc(Cl)c(Cl)c1 | 90% | 2% | 14%
3 | O=C(NCC1CCC1)c1cnc(Nc2cccc(Cl)c2)nc1N1CCC1 | 98% | 75% | 21%
4 | O=C1OC(c2cc3ccccc3n2S(=O)(=O)c2ccccc2)(c2cc3ccccc3n2S(=O)(=O)c2ccccc2)c2ccccc21 | 95% | 78% | 1%
5 | O=C(/C=C/c1ccc(Cl)c(Cl)c1)NC1CCN(Cc2cccc(O)c2)CC1.O=C(O)C(F)(F)F | 94% | 0% | 0%
6 | Cc1ccc(C2CCN(CCCCNC(=O)c3ccc(NC(=O)c4ccc(Cl)cc4)cc3)CC2)c(OCC2CC2)c1.Cl | 100% | 95% | 63%
7 | Oc1c(Cl)cc(Nc2nccc(Nc3ccc(Oc4ccccc4)cc3)n2)cc1Cl | 99% | 26% | 8%
8 | Cc1cccc2nc(-c3ccc(-c4ccc(CN5CCC(C(N)=O)CC5)cc4)cc3)[nH]c12.O=C(O)C(F)(F)F | 91% | 32% | 8%
9 | Fc1cccc(C=NN=c2cc[nH]c3ccc(C(F)(F)F)cc23)c1 | 100% | 97% | 0%
10 | CN/C(=C\[N+](=O)[O-])NCCSCc1cc(C)c(CN(C)C)s1 | 98% | 96% | 48%
11 | Cc1cccc2nc(-c3ccc(-c4cccc(CN5CCN(c6ccc(C#N)cn6)CC5)c4)s3)[nH]c12.O=C(O)C(F)(F)F | 85% | 8% | 37%
12 | O=C(NCCN1CCCCC1)c1ccc(CNC(=O)c2ccc(O)c(-c3ccc(Cl)c(Cl)c3)c2)cc1 | 93% | 68% | 3%
13 | O=C(Nc1ccccc1Cl)c1cc2ccccc2cc1O | 94% | 72% | 2%
14 | COc1cc(C(=O)N2CCC(CCN3CCC4(CC3)CN(S(C)(=O)=O)c3ccccc34)CC2Cc2ccc(Cl)c(Cl)c2)cc(OC)c1OC.Cl (stereo not given) | 100% | 99% | 29%
15 | N#Cc1ccc(OCCN(Cc2ccccc2C(F)(F)F)c2ccc(C#N)c(C(F)(F)F)c2)cc1 | 100% | 84% | 69%
16 | Cc1cc(NCCC(=O)NCc2cccc(F)c2)nc(NCCc2ccc(F)cc2)n1.O=C(O)C(F)(F)F | 89% | 2% | 0%
17 | CN(C)c1ccc(-c2ccc(C(=O)NC3CCN(Cc4ccccc4F)CC3)s2)cc1.O=C(O)C(F)(F)F | 88% | 19% | 30%
18 | CN(Cc1ccc(-c2ccc(C(F)(F)F)cc2)cc1)C(=O)Cn1c(CCc2cccc(F)c2F)cc(=O)c2ccc(OCC3CCCN3C)cc21.O=C(O)C(O)C(O)C(=O)O (stereo not given) | 87% | 37% | 100%
19 | NC1CCN(c2cnn(Cc3cccc(NC(=O)Nc4ccc(-c5ccccc5)cc4)c3)c(=O)c2Cl)CC1.O=C(O)C(F)(F)F | 89% | 11% | 5%
20 | NCc1cccc(-c2cccc(CNC3CCN(Cc4ccccc4)CC3)c2)c1.O=C(O)C(F)(F)F | 100% | 45% | 9%
21 | N#Cc1ccc(-c2ccc(C(=O)NC3CCN(CCN4CCC(c5cn(CCO)c6ccccc56)CC4)CC3)cc2)cc1 | 100% | 79% | 30%
22 | COc1cccc(C(=O)NCc2cccs2)c1Oc1ccccc1 | 98% | 4% | 0%
23 | O=C(Nc1cccc(N2CCC(NCCCn3ccnc3)CC2)c1)c1cccc(C(F)(F)F)c1 | 100% | 2% | 8%
24 | CC(C)(C)c1ccc(NC(=O)c2ccc(CN3CCCN(Cc4cccc(O)c4)CC3)cc2)cc1.O=C(O)C(F)(F)F | 100% | 62% | 54%
25 | COc1cc2[nH]c(-c3ccc(O)cc3)c(C)c(=O)c2c(OC)c1OC | 100% | 94% | 1%
26 | CC(C)Cn1cc(C2CCN(CCN3CCC(CNC(=O)c4ccc(NC(=O)c5ccc(Cl)cc5)cc4)CC3)CC2)c2ccccc21 | 100% | 99% | 28%
27 | COc1ccc2ccc(OC)c(CNCCCCCCNCc3c(OC)ccc4ccc(OC)cc34)c2c1.CS(=O)(=O)O | 100% | 32% | 100%
28 | O=C(/C=C/c1ccc(Cl)c(Cl)c1)NCCCCN1CCCN(C(=O)Nc2cc(Cl)cc(Cl)c2)CC1 | 97% | 1% | 21%
29 | Cc1nc2nc(N)nc(N)c2c(C)c1Cc1c(Cl)cccc1Cl.Cl | 94% | 5% | 7%
30 | Cc1ccc(C(=O)Nc2cc(S(=O)(=O)N3CCCC3)ccc2OCC(F)(F)F)cc1 | 93% | 3% | 0%
